Shn3 inh set2: reduces Shn3 3'UTR luciferase signal in osteoblasts | hit rate 0.52% among 360,000 | Clone20 osteoblast Shn3 3'UTR firefly luciferase, 24 h | AID 588674 | inhibition, % at 12.5 µM;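 active = mean inhibition of at least 75% with every replicate also reaching 75%; inconclusive = mean inhibition at least 75% but some replicate below; inactive = mean inhibition below 75%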;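 note: 0% = median of neutral control wells and 100% = pilot-screen positive control compound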
aSyn 5UTR inh: MLPCN primary screen, SNCA 5' untranslated region; AID 1813; hit rate 0.82% among 300,000; inhibition, % (tested at 7.5 µM); alpha-synuclein 5'UTR reporter, inhibitor activity; in the data active = inhibition above about 60%; inconclusive = no clear call, values can overlap the other calls;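 note: H4 neuroglioblastoma cells stably carrying SNCA 5'UTR luciferase fusion; 0% = DMSO wells and 100% = positive control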
PAX8 reporter: PAX8 transcriptional activity inhibition | AID 652154 | RMG-I TPO-luciferase reporter, SteadyGlo, 24 h | inhibition, % at 12.6 µM | hit rate 1.2% among 360,000;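 active = mean replicate inhibition at least 60% with every replicate also reaching 60%; inconclusive = only one of the two criteria is met; inactive = mean below 60% and not all replicates reaching 60%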;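 note: luciferase light reporting Pax8 driven TPO promoter activity; plate controls were median of neutral control wells for no effect and mitoxantrone controls for full effect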
LMP1 NFkB inh: inhibitors of Epstein-Barr LMP1-induced NF-kappaB reporter; LMP1-induced NF-kappaB luciferase reporter cells, luminescence; hit rate 0.69% among 350,000; inhibition, % at 12.5 µM; in the data active = inhibition above about 41%; inconclusive = no clear call, values can overlap the other calls;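 note: 0% = neutral control wells and 100% = reference inhibitor control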
MITF TRPM1 inh: MITF TRPM1 promoter inhibition in SK-MEL-5 cells | SK-MEL-5 TRPM1 promoter luciferase, 24 h | inhibition, % at 12.5 µM | hit rate 0.83% among 330,000 | AID 488899;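 active = mean inhibition across replicates of 60% or more, whatever share of single replicates reaches that level; inconclusive = some that reach 60%, reason not given; inactive = mean inhibition across replicates below 60%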
An asterisk follows results filed as active; ? = inconclusive; nt = no result given. Hits are enriched below; roughly 2.1% of the tested compounds scored in any of these assays.

SMILES	Shn3 inh set2	aSyn 5UTR inh	PAX8 reporter	LMP1 NFkB inh	MITF TRPM1 inh
Cc1ccc(S(=O)(=O)Nc2ccc3c(c2)C(=O)N([C@H](C)CO)C[C@H](C)[C@H](CN(C)Cc2ccc(C(=O)O)cc2)OCCCC[C@@H](C)O3)cc1	nt	nt	-15.5	nt	nt
Cc1ccc(C(=O)c2no[n+]([O-])c2C(=O)c2ccc(C)cc2)cc1	20.4	-8.5	7.3	1.2	79.1*
CC(=NC1CCCC1)c1c(C)[nH]n(-c2nc3ccccc3s2)c1=O	-58.3	94.2*	-111.2	-33.2	-6.5
C[C@H](CO)N1C[C@H](C)[C@H](CN(C)Cc2ccc(-c3ccccc3)cc2)Oc2ccc(NC(=O)NC3CCCCC3)cc2CC1=O	nt	nt	16.2	nt	nt
Cc1cc(C(=O)N2CCN(C(c3ccccc3)c3ccccc3)CC2)no1	9.8	-16.4	nt	-6.6	-2.9
CC(=O)c1cccc(NC(=O)CCN2C(=O)C3CC=CCC3C2=O)c1 (configuration not stated)	-1.4	nt	-7.8	-7.8	-1.9
Nc1nnnn1/N=C/C(Br)=C/c1ccccc1	97.3*	-250.6	93.0*	21.5	84.5*
CCOC(=O)N1CCC(NC(=O)CCC(=O)N2CCOc3ccccc32)CC1	0.5	-10.3	nt	-1.2	0.4
COc1cc2c(cc1NC(=O)c1cccc([N+](=O)[O-])c1)oc1ccccc12	28.0	80.9*	nt	-29.3	52.3
O=C(Nc1ncccc1O)c1ccc(OCC2CCCO2)cc1 (configuration not stated)	11.3	32.4	12.1	76.5*	2.7
O=C(C[C@H]1CC[C@@H]2[C@H](COC[C@@H](O)CN2C(=O)c2ccccc2F)O1)NCc1ccc(Cl)cc1	nt	nt	-1.4	nt	nt
Brc1ccc2c(c1)OCCOCCOc1cc(Br)ccc1OCCOCCOCCO2	76.7	72.7*	nt	20.4	5.9
Nc1ccc2c(c1)C(=O)c1ccccc1C2=O	-132.7	-145.4	-307.9	-32.9	-107.7
O=C(c1c[nH]c2ccccc12)C(O)C(c1ccccc1)N1CCOCC1 (configuration not stated)	-2.9	-13.5	nt	1.8	-6.3
COc1ccc(CN(C)C[C@@H]2OCCCC[C@H](C)Oc3ccc(NC(=O)Nc4ccc(C(F)(F)F)cc4)cc3C(=O)N([C@@H](C)CO)C[C@H]2C)cc1	nt	nt	87.5*	nt	nt
Nc1ccc(Oc2ccc([N+](=O)[O-])cc2[N+](=O)[O-])cc1	-16.5	2.7	nt	-16.7	-0.9
CC(C)(C)OC(=O)N[C@@H](Cc1ccccc1)c1nnc(S(=O)(=O)Cc2cccc(F)c2)o1	nt	17.8	nt	nt	nt
O=c1c2cc([N+](=O)[O-])ccc2sn1-c1ccccc1	-44.6	nt	-29.7	-1.1	nt
O=C(CN1C(=O)C2C3C=CC(C3)C2C1=O)NCCC1=CCCCC1 (configuration not stated)	6.8	-7.7	nt	76.2*	-3.1
COc1ccc(NC(=O)Nc2cccc3c2O[C@@H](CN(C)Cc2ccc4c(c2)OCO4)[C@H](C)CN([C@@H](C)CO)C3=O)cc1	nt	nt	1.1	nt	nt
COC(=O)c1ccc2c(c1)C(C)(C)C(/C=C/c1ccc(OC)c(OC)c1OC)=[N+]2C	88.4*	101.6*	nt	39.1	100.6*
Cc1cc(NC(=O)CSc2nc(-c3cccs3)cc(C(F)(F)F)n2)no1	31.1	55.3	nt	20.1	33.8
O=C(Nc1ccc(Nc2ccncc2)cc1)c1ccc([N+](=O)[O-])cc1	47.5	-23.2	32.8	17.4	85.8*
Cc1ccc(S(=O)(=O)N(C)C[C@@H]2OCCCC[C@@H](C)Oc3ccc(NS(=O)(=O)c4ccc(Cl)cc4)cc3C(=O)N([C@@H](C)CO)C[C@H]2C)cc1	nt	nt	67.9*	nt	nt
CCCCN(C(C)=O)c1ccc2c(c1)C1CC2CCN1C(=O)OCc1ccccc1 (configuration not stated)	89.6*	nt	29.5	6.4	19.4
SMILES	Shn3 inh set2	aSyn 5UTR inh	PAX8 reporter	LMP1 NFkB inh	MITF TRPM1 inh
COc1ccc(CCNc2nnc(Sc3nnnn3-c3ccccc3)s2)cc1OC	12.0	119.6*	94.1*	5.4	58.4
C[C@@H]1CN([C@@H](C)CO)S(=O)(=O)c2ccc(C#C[C@@H](C)O)cc2O[C@@H]1CN(C)Cc1ccc(-c2ccccc2)cc1	nt	nt	77.0*	nt	nt
O=C1c2ccccc2C(=O)C1c1ccc2ccccc2n1	26.6	94.4*	nt	32.4	59.6
O=C(NCCCN1CCOCC1)c1ccc(CNS(=O)(=O)c2ccc(Br)cc2)cc1	-45.3	14.1	131.7*	2.1	-8.7
CCOC(=O)c1ccccc1NC(=O)Cn1c(-c2nonc2N)nc2ccccc21	10.6	73.0*	nt	8.9	22.2
O=C(Nc1cccc(C(F)(F)F)c1)Oc1ccc(Cl)c2cccnc12	51.1	75.1*	14.2	10.7	11.3
CC(C)N1CCN(c2ccc(OCC3COC(Cn4cncn4)(c4ccc(Cl)cc4Cl)O3)cc2)CC1 (configuration not stated)	95.2*	nt	-12.8	-4.1	-3.9
COc1ccc2nc(C)cc(Nc3ccc(C)cc3)c2c1	8.3	26.5	-4.7	0.7	12.9
O=c1c2sc(-c3ccccc3)cc2nc2n1CCC2	-25.9	82.4*	27.2	23.7	11.9
CN1/C(=C/c2cc[n+](C)c3ccccc23)C=Cc2ccccc21	84.8	nt	nt	47.2*	82.6*
C[C@@H]1CCCCO[C@@H](CN(C)Cc2ccc(Cl)c(Cl)c2)[C@H](C)CN([C@@H](C)CO)C(=O)c2cc(NS(=O)(=O)c3cccs3)ccc2O1	nt	nt	71.2*	nt	nt
O=C1C=CC(=O)N1c1ccc(O)cc1	6.5	5.9	28.4	-4.3	7.1
Cc1nc(-c2ccc(F)cc2)c(CC(=O)N2CCN(S(=O)(=O)c3cccc([N+](=O)[O-])c3)CC2)s1	-6.5	nt	-0.7	1.3	5.6
COc1cc2c(c(OC)c1OC)-c1ccc(NCc3ccccc3)c(=O)cc1C(NC(C)=O)CC2 (configuration not stated)	21.4	nt	84.3*	12.4	nt
CN(C[C@H]1N[C@@H](CO)[C@@H]1c1ccc(C2=CCCC2)cc1)C(=O)c1ccc(F)cc1	nt	nt	107.7*	nt	nt
Cc1ccccc1OCC(=O)N/N=C/c1cn(Cc2ccccc2)c2ccccc12	13.7	41.5	17.7	-0.2	7.7
Cc1cc(C)cc(N2C(=O)C=CC2=O)c1	94.2*	nt	36.9	20.8	50.9
C[C@@H]1CN([C@@H](C)CO)C(=O)c2cc(NC(=O)Nc3ccc(C(F)(F)F)cc3)ccc2O[C@@H]1CN(C)C(=O)Nc1ccccc1	nt	nt	4.4	nt	nt
Cc1ccccc1C(=O)NC1CCN(Cc2ccccc2)CC1	-4.4	8.5	-0.3	3.2	7.9
